The whole screen tested about 5,500 compounds, of which about 2,000 (36%) were called active. Roughly 18% stayed inconclusive and do not appear here. Rule as the data show it: active = normalized growth mostly below about 0.91 (no sharp cut-off); inconclusive = no clear call, values can overlap the other calls; inactive = mostly above about 0.92. Some of the results follow.
Assay: chemical genetic growth profiling, strain panel (AID 1159580);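 also: tested at 20 µM; growth read once vehicle control cultures reached saturation at 30 °C; 1 = growth at the plate median or of vehicle wells; lower values mean less growth of the strain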
Conditions: S. cerevisiae deletion strains, growth OD

Measured: normalized growth

COc1ccc2c(c1OC)C(=O)O[C@@H]2[C@H]1c2c(cc3c(c2OC)OCO3)CCN1C
inactive: locus YAL040C, strain CLN3, active compounds read low 0.984 | locus YCL061C, strain MRC1 (second series), active compounds read low 1 | locus YDR150W, strain NUM1, active compounds read low 1 | locus YDR363W, strain ESC2, active compounds read low 0.998 | locus YER002W, strain NOP16, active compounds read low 0.985 | locus YGR229C, strain SMI1, active compounds read low 0.998 | locus YJR075W, strain HOC1, active compounds read low 1 | locus YMR307W, strain GAS1, active compounds read low 0.991 | locus YNL153C, strain GIM3, active compounds read low 1.01 | locus YNL175C, strain NOP13, active compounds read low 1 | locus YNL197C, strain WHI3, active compounds read low 1.01 | locus YNL224C, strain SQS1, active compounds read low 1 | locus YNL322C, strain KRE1, active compounds read low 0.994 | locus YOR083W, strain WHI5 (second series), active compounds read low 1.01 | locus YPL055C, strain LGE1, active compounds read low 0.99

Source: PubChem BioAssay AID1159580 (chemical genetic matrix, 2015)
